High-throughput results: PubChem BioAssay, Broad Institute
BL2 CD40 inh: inhibitors of CD40-induced NF-kB signaling, primary screen, BL2 cells, luciferase reporter, single point; CD40L-induced, 4 h; inhibition, % at 10 µM; actives 0.94% (n = 83,000); AID 1053188, 2014;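 active means mean inhibition of at least 50% with a set share of replicates also reaching that level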;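 further: 0% = neutral control wells and 100% = IKK inhibitor VII at 50 µM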
Numbers without * were called inactive; [ ] = remark or other dose. Only a sample is shown.

CCN1CC2(COC(=O)c3ccccc3N3C(=O)CC(C)C3=O)CCC(OC)C34C5CC6C(OC)CC(O)(C5C6OC)C(O)(C(OC)C23)C14 (stereo not drawn) was read as BL2 CD40 inh 5.0[25 µM].
`COC(=O)[C@@H]1[C@@H](CO)[C@@H]2Cn3c(ccc(/C=C/c4ccccc4)c3=O)[C@H]1N2CC1CCCC1` gave BL2 CD40 inh 16.3[25 µM].
Screening Cc1ccc(OC(=O)N(C)C[C@H]2OCc3ccccc3-c3c(n(C)c4ccccc34)C(=O)N([C@H](C)CO)C[C@@H]2C)cc1 returned BL2 CD40 inh 20.9[25 µM].
C=CCN1[C@@H]2CN(C(=O)NC(C)C)C[C@H]1C2c1ccc(Br)cc1 (stereo partly drawn) was read as BL2 CD40 inh 0.3.
`C=CCN1[C@@H]2CN(S(C)(=O)=O)C[C@H]1C2c1ccccc1` (stereo partly drawn) gave BL2 CD40 inh -0.8.
`COC(=O)[C@H]1[C@H](CO)[C@H]2Cn3c(ccc(C4=CCCCC4)c3=O)[C@@H]1N2C(=O)Cc1ccccn1` gave BL2 CD40 inh -15.8[25 µM].
